# According to PubChem BioAssay (NCI):
# This is part of a sample that, as a whole, favours compounds with a hit. Of some 79,000 tested, about 15% had one in any assay. Values without a mark were called inactive. Active and inactive are the calls of the source. No stated cut-off is given here; in the data, active means growth inhibition above about 70%; inactive means the rest.
# Experiments:
# [1] = NCI Yeast Anticancer Drug Screen. Data for the rad50 strain (AID 155);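 further: 0% = growth of vehicle-only cultures of the same strain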; details: S. cerevisiae rad50 strain growth inhibition; at 50.0 µM; hits give high values
# Summary of the method: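 Inhibition values express reduced yeast growth in compound-treated cultures relative to vehicle-treated controls.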
# [2] = NCI Yeast Anticancer Drug Screen. Data for the mec2-1 strain (AID 157); details: S. cerevisiae mec2-1 strain, at 50.0 µM, hits give high values
# Summary of the method: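 Compounds were applied to mec2-1 yeast cells. Their growth was then compared with that of vehicle-treated cultures to give growth inhibition.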
# [3] = NCI Yeast Anticancer Drug Screen. Data for the sgs1 mgt1 strain (AID 161);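 further: 0% = growth of cultures given vehicle only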; details: S. cerevisiae sgs1 mgt1 strain, at 50.0 µM, hits give high values
# Summary of the method: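 Yeast cells carrying a defined DNA-repair defect were exposed to test compounds. Growth inhibition was measured relative to vehicle-treated controls.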
# [4] = NCI Yeast Anticancer Drug Screen. Data for the cln2 rad14 strain (AID 165);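 further: 0% = growth equal to vehicle treated cultures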; details: S. cerevisiae cln2 rad14 strain, at 50.0 µM, hits give high values
# Summary of the method: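 Strain: cln2 rad14 yeast, altered in cell cycle control and DNA damage repair. Read-out: growth inhibition vs vehicle.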
# [5] = NCI Yeast Anticancer Drug Screen. Data for the bub3 strain (AID 167); details: S. cerevisiae bub3 mutant strain, at 50.0 µM, hits give high values
# Summary of the method: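 Steps: expose the mutant yeast strain to compound; grow alongside vehicle-treated cultures; measure growth; express inhibition against the vehicle cultures.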
# [6] = NCI Yeast Anticancer Drug Screen. Data for the mlh1 rad18 strain (AID 175); details: S. cerevisiae mlh1 rad18 strain growth inhibition; at 50.0 µM; hits give high values
# Summary of the method: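 A repair-deficient yeast strain is exposed to test compound, and growth is scored relative to vehicle-treated controls.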
SMILES,growth inhibition [1],growth inhibition [2],growth inhibition [3],growth inhibition [4],growth inhibition [5],growth inhibition [6]
C1OC[C@@H]([C@H]2COCO2)O1,-15.4%,-11.4%,-7%,-0.8%,1.95%,-11.7%
COc1c(C)c(OC)c(C(=O)CC(C)C)c(OC)c1C,0.4%,5.05%,35.2%,20.4%,19.7%,-29.6%
COc1cc2c(c(OC)c1OC)-c1ccc(OC)c(=O)cc1C(NC(=O)COc1ccccc1)CC2 (configuration not stated),16.5%,-28.6%,15.2%,11.2%,6.95%,14.6%
Oc1ccc2ccccc2c1/C=N/N=C/c1c(O)ccc2ccccc12,31.4%,-14.6%,53.8%,20.9%,6.4%,3.8%
Cc1ccc(-n2c(C)n[nH]c2=O)cc1,-10.7%,-18%,-9.8%,8%,-4.3%,3.2%
O=C(Cc1ccccc1)N(c1ccccc1)c1ccccc1,23.5%,-9.25%,13%,14.7%,49.9%,5.9%
Cc1cc(=O)[nH]c(/N=C(\N)Nc2ccc(Br)c(C(F)(F)F)c2)n1,10.1%,2.85%,-3.8%,6.55%,-1.5%,2.9%
CSc1n[nH]c(-c2cccs2)n1,-6.6%,-15.7%,19.9%,-8.3%,-6.35%,-0.9%
CCCCCCCCC(C)C,1.25%,3.35%,-0.3%,10.8%,1.65%,-2.65%
CCOC(=O)c1cnc2n(c1=O)[C@H]1CCCC[C@@H]1N2,59%,5.55%,-9.05%,9.75%,8.7%,5.65%
COc1ccc(Cl)cc1NC(=O)Nc1cccc(C(C)=O)c1,-4.55%,16.6%,11.3%,-13.3%,17.9%,31.4%
Cc1cc(C)n2ncnc2n1,16.9%,-22.6%,7.9%,4.15%,-5.15%,5.35%
c1ccc2c(c1)ncc1cccn12,5.15%,-10.9%,0.65%,3.45%,7.7%,1.25%
COc1cccc2cc(C(C)=O)c(=O)oc12,8.65%,-5.35%,1.6%,3%,9.05%,2.85%
COc1cc([C@@H]2c3cc4c(cc3[C@](C)(O)[C@H]3COC(=O)[C@H]23)OCO4)cc(OC)c1OC,19.7%,10.4%,14.1%,22.8%,19.1%,11%
COc1cc(OC)c(C2CC(C)(O)Oc3cc4c(cc32)OCO4)c(OC)c1 (configuration not stated),17.4%,3.8%,26.9%,3.9%,22.1%,11.8%
O=CNc1ccc(-c2ccc(NC=O)cc2)cc1,27.6%,4.5%,7.75%,13.1%,-12.8%,-6.4%
CC(OC(C)C(N)=O)C(N)=O (configuration not stated),-0.05%,0.55%,-5.8%,-3.05%,4.9%,-1.15%
C1C[OH+]CCNCC[OH+]CC[OH+]CCN1.[Cl-].[Pt+4],-14.5%,-29.2%,1.55%,-9.05%,3.5%,-16.2%
ClC1CC2CC1C1CCCC21 (configuration not stated),-2.4%,-3.75%,-16.1%,7.2%,4.8%,-7.4%
CCOC(=O)C(N=Nc1ccc(C)cc1Br)C(C)=O (configuration not stated),16.2%,13.9%,24.9%,15.6%,22.4%,24.1%

SMILES,growth inhibition [1],growth inhibition [2],growth inhibition [3],growth inhibition [4],growth inhibition [5],growth inhibition [6]
CC1(C)CC23C4COC(=O)C2CCC1C3CC4=O (configuration not stated),-7.25%,-18.1%,20.4%,-0.7%,-0.25%,-21.4%
CC(C)CCCC(C)C1CCC2C3CCC4CC(=O)CCCC4(C)C3CCC12C (configuration not stated),19.8%,3.35%,20.7%,12.2%,2.1%,32.5%
CC(CC(=O)O)C(C)(C#N)C(=O)O (configuration not stated),1.8%,1.4%,2.8%,-41.5%,0.05%,-4.95%
Cc1c(O)c(=O)ccn1CCN,5.65%,-8.35%,2.6%,-34%,-9.7%,5.8%
O=C1C(Cl)C(c2ccccc2O)N1n1cnc2ccccc2c1=O (configuration not stated),-29.4%,8.9%,-12.5%,-9.5%,-7.8%,-16.2%
CCCCCc1ccc(C)cc1OC(C)=O,14.1%,-1.4%,8.85%,-14.1%,-2.75%,0.5%
O=C(NCCCc1ccccc1)Nc1ccccc1,16.4%,-0.65%,-8.05%,-10.4%,-1.35%,3.45%
O=C(N/N=C/c1cccnc1)C(O)C(O)C(O)C(O)CO (configuration not stated),-4.15%,8.9%,6.75%,7.6%,-12.6%,11.9%
CC1(C(=O)O)CCCC1C(CCC(=O)O)C(=O)O (configuration not stated),-13.8%,15.1%,0.55%,-19.6%,-6.9%,-35.1%
Nc1ccn(C2OC(CO)C(O)C2Br)c(=O)n1 (configuration not stated),3.9%,8.75%,14.2%,-12%,-10.1%,14.1%
c1ccc2cc3c(NC4=NCCO4)cccc3cc2c1,-2.8%,5.9%,-2.7%,22.4%,33.1%,16.2%
CCc1ccc2c(c1)CCC(=O)O2,0.5%,-15.2%,-4.8%,-23.7%,-13.9%,-7.65%
NNC(=O)c1nnc(N)o1,-11.6%,-12.1%,7.25%,-9.45%,-11.7%,6.45%
COC(=O)c1ccccc1C(=O)O,17.1%,4.05%,11.6%,-10.1%,3.4%,23.2%
CCCCCCCCCC(CC(OC)OCC)OC (configuration not stated),10.7%,4.25%,5.9%,-13.8%,-2.7%,-24.6%
CC(CN1CCCCC1)SSC(C)CN1CCCCC1 (configuration not stated),41.8%,14.9%,27%,-29.1%,11.5%,44.2%
Cn1c(=O)c2c(ncn2CCNC(c2ccccc2)c2cccc(Cl)c2)n(C)c1=O (configuration not stated),6%,-8.05%,4.35%,-8.3%,0.8%,12.8%
CN1C(=O)C(n2[nH]c(=O)n(-c3ccccc3)c2=O)C(=O)N(C)C1=O,11.8%,12.7%,-6.55%,-23.1%,16.9%,22.9%
C(=N/Nc1ccccn1)/NN/C=N/Nc1ccccn1,-7.6%,6.25%,-3.8%,7.1%,-2.45%,-4.9%
CCOC(CN(C)C)OCC,8.6%,6.95%,4.1%,-18.2%,-5.8%,5.7%
Cc1cc(OCCOc2ccc(N)cc2)ccc1N1C(N)=NC(N)=NC1(C)C,-1.5%,12.7%,6.65%,83.2% (active),1.45%,-3%
